In PubChem BioAssay AID463165 (Johns Hopkins Ion Channel Center, 2010) one finds B-score data, which are given here for 66 molecules.

Hit rate of the full screen: of about 310,000 compounds, about 1,400 (0.45%) were called active. This is one part of a sample in which actives are shown more often than they occur.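 The calls were made as follows: active = B-score, a plate-corrected calcium signal, over three deviations above library mean, with baseline fluorescence within five deviations of library mean; inactive = the rest.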

The target in the experiment is Regulator of G-protein signaling 4 (Homo sapiens) (UniProt P49798). Kind of experiment: blockers of RGS4 function in M3R calcium signaling – cell-based, HEK293 M3R inducible RGS4, calcium flux, primary screen (AID 463165).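 Also: RGS4 expression induced by doxycycline in cells with stable M3 receptor.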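 As to B-score: B-score is computed from the integrated fluorescence ratio over baseline after carbachol; higher B-score means a larger calcium signal and so more RGS4 inhibition.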 The note with it: Fluo-4 calcium flux, at 10 µM, triggered by carbachol at its EC20; hits give high values. (In general: Calcium flux is commonly read through the fluorescence of an indicator in the cells.)
Chain of Regulator of G-protein signaling 4 (Homo sapiens) (P49798 whole entry, looked up): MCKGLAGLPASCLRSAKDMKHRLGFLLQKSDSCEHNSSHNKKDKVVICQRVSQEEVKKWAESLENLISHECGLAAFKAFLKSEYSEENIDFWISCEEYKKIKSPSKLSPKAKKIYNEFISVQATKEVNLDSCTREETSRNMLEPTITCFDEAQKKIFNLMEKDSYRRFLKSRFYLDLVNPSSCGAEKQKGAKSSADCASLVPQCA
Take `CN(CC1CCCN(CCc2cccc(C(F)(F)F)c2)C1)C(=O)c1ccc2nc[nH]c2c1` (stereo unspecified): the B-score entry is “inactive”.
Take `CONc1nc2nonc2nc1NOC`: the B-score result was “inactive”.
The result for `CCCCNC(=O)N(O)C1N(/N=C/c2ccc(N(C)C)cc2)C(=S)SC1(C)C` (stereo unspecified) reads “inactive”; that for `O=[N+]([O-])c1cc(Cl)cc(/C=N/NC(=S)Nc2cc(S(=O)(=O)N3CCOCC3)ccc2Cl)c1O`, 6.74 (active).
`Cc1cc(C)c2nc(-c3ccco3)cc(C(=O)O)c2c1`: the B-score result was “inactive”.
As for `CC(=O)c1ccc2c(c1)c1ccccc1n2CC(C)C`, the entry is “inactive”; as for `C=CCOc1ccc(/C=C2/C(=O)ON=C2C)cc1OCC`, 9.13 (active).
With `COc1ccc(-c2csc(Cc3nc(O)cs3)n2)cc1`, the B-score entry was “inactive”.
Turning to `CC1(C)Cc2c(C#N)c(SCc3nc4ccccc4[nH]3)nc(N3CCOCC3)c2CO1`, the B-score result was “inactive”.
The result for `Cc1ccc(NC(=O)N2CCC(c3nc4c(nnn4Cc4c(F)cccc4Cl)c(=O)[nH]3)CC2)cc1` reads “inactive”.
As for `NC(=O)C1CCCN(CC(=O)N2CCN(c3ccccc3)CC2)C1` (stereo unspecified), the entry is “inactive”; as for `COC(=O)/C=C(\Oc1ccccc1)C1(O)CCCCC1`, “inactive”; as for `O=C(O)c1ccc2c(c1)C(=O)N(c1ccc(/C=C/C(=O)c3ccccc3)cc1)C2=O`, 24.6 (active).
As for `Cc1ccnc(NS(=O)(=O)c2ccc(NC(=O)c3oc4ccc(F)cc4c3C)cc2)n1`, the entry is “inactive”; as for `CCCCOc1ccc(C(=O)N/C(=C/C=C/c2ccccc2)C(=O)N2CCOCC2)cc1`, “inactive”.
On to `C[C@H](NC(=O)c1nc[nH]c1C(=O)NCC(=O)OC(C)(C)C)C(=O)OCc1ccccc1`, for which the B-score entry is “inactive”.
The result for `COC(=O)c1cn(CC(=O)NCc2cccs2)c2ccccc12` reads “inactive”; that for `Cc1ccc(N/C=C/C(=O)c2ccccc2)cc1C`, “inactive”; that for `COc1ccc(Oc2cn[nH]c2-c2ccc(OC)cc2O)cc1`, “inactive”.
The result for `COc1cc(/C=C2/C(=O)NN(c3cccc(Cl)c3)C2=O)cc(Br)c1O` reads 5.61 (active).
The result for `O=C(CN1C(=O)NC2(CCCCCC2)C1=O)NCc1cccs1` reads “inactive”; that for `Cn1c(SCC(=O)N2CCCC2)nnc1-c1cccs1`, “inactive”; that for `CCc1ccc(N(C(=O)c2csnn2)C(C(=O)NC2CCCCC2)c2ccncc2)cc1` (stereo unspecified), “inactive”.
`O=C1N/C(=N\N=C\c2ccco2)SC1Cc1ccc(F)cc1` (stereo unspecified): the B-score result is “inactive”.
On to `CCCCC1S/C(=N/N=C/c2cccs2)NC1=O` (stereo unspecified), for which the B-score is 6.28 (active).
As to `Cc1cccc(-c2nnc(SCC(=O)O)n2Cc2ccccc2)c1`, the B-score result was “inactive”.
The result for `CCOc1ccc(S(=O)(=O)Nc2nc3cc(OC)ccc3s2)cc1` reads “inactive”.
Take `Cc1ccc(-n2[nH]c(C)c(/C=N/NC(=O)c3cccc([N+](=O)[O-])c3)c2=O)cc1C`: the B-score result is “inactive”.
As for `Cc1nnc(SCC(=O)N2CCOCC2)[nH]c1=O`, the entry is “inactive”; as for `CN(c1ccccc1)S(=O)(=O)c1cc(C(=O)Nc2nc3ccccc3[nH]2)ccc1Cl`, “inactive”; as for `O=C1NC(c2cccc(Cl)c2)Nc2ccccc21` (stereo unspecified), “inactive”.
The result for `COc1ccccc1N1CCN(S(=O)(=O)CCNC(=O)c2ccc(OC(C)C)cc2)CC1` reads “inactive”; that for `Cc1noc(C)c1S(=O)(=O)Nc1cc(C(F)(F)F)ccc1N1CCOCC1`, “inactive”.
Regarding `Brc1ccc(-c2csc(N/N=C/c3ccc4c(c3)OCO4)n2)cc1`, the B-score result is “inactive”.
As to `CCc1nn(CCCC(=O)NCc2ccc(C)cc2)c(=O)c2cc3occc3n12`, the B-score entry was “inactive”.
For `Cc1c(NC(=O)c2coc(=O)c(Br)c2)c(=O)n(-c2ccccc2)n1C`, the B-score is 8.99 (active).
The result for `COC(=O)c1ccc(Nc2ncnc3sccc23)cc1` reads “inactive”.
As to `COc1ccc(N2CCN(C(c3cc4ccc(C)cc4[nH]c3=O)c3nnnn3C3CCCC3)CC2)cc1` (stereo unspecified), the B-score entry was “inactive”.
Take `COc1cc2c(cc1OC)C(C(C)C)=NC(C)(C)C2`: the B-score result is “inactive”.
As for `CC(C)OCCCNC(=O)CN1C(=O)/C(=C/c2ccccc2F)Oc2ccccc21`, the entry is “inactive”; as for `O=C(O)C1C2C=CC(C2)C1C(=O)NCc1ccccc1` (stereo unspecified), “inactive”; as for `CCCCCCCNC(=O)C1(CC2CC(c3cccc(Br)c3)=NO2)CCN(C(=O)c2cc(OCC)c(OCC)c(OCC)c2)CC1` (stereo unspecified), “inactive”.
As for `CCOC(=O)c1c(NC(C)=O)sc2c(O)c(Br)ccc12`, the entry is “inactive”.
The result for `Clc1ccc(CN2CCN(/N=C/c3cccnc3)CC2)cc1` reads “inactive”; that for `Cc1cccc(OCCCC(=O)Nc2ccc(S(=O)(=O)N3CCCC3)cc2)c1`, “inactive”; that for `O=C1NC(c2ccc(-c3ccccc3[N+](=O)[O-])o2)C(C(=O)c2ccc(Cl)cc2)C(O)(C(F)(F)F)N1` (stereo unspecified), 8.35 (active).
As to `Oc1ccc(/C=N/Nc2ccc(C(F)(F)F)cn2)cc1O`, the B-score was 9.02 (active).
With `COc1cccc(NC(C)=[N+](C)CCNS(=O)(=O)c2ccc(Cl)cc2)c1`, the B-score result is “inactive”.
As for `COc1ccc(CC(NC(C)=O)C(=O)NC2CCN(C(=O)Nc3ccc(C#N)cc3)CC2)cc1OC` (stereo unspecified), the entry is “inactive”; as for `NC(=O)NC(=O)CSc1nc2cc([N+](=O)[O-])ccc2n1-c1cccc(C(F)(F)F)c1`, “inactive”; as for `COc1ccc(S(=O)(=O)Nc2ccc(O)c(Sc3nc4ccccc4s3)c2)cc1`, 5.99 (active).
As for `COc1ccc(-c2nc3cc([N+](=O)[O-])ccc3o2)cc1OC`, the entry is “inactive”; as for `COc1ccc(Nc2ccc([N+](=O)[O-])cn2)cn1`, “inactive”.
In the case of `CC(C)=N/N=C1/NC(=O)C(Cc2ccccc2)S1` (stereo unspecified), the B-score entry is “inactive”.
The result for `C(=N\N1CCN(c2ccccn2)CC1)/C1=C(N2CCOCC2)C(=C/c2ccccc2)/CC1` reads “inactive”.
The result for `O=C(/C=C/c1ccc(Cl)c([N+](=O)[O-])c1)c1ccc(O)cc1` reads 6.92 (active).
In the case of `O=C(O)C1C2CC2CN1C(=O)c1ccc(Cl)cc1Cl` (stereo unspecified), the B-score result is “inactive”.
`CC(=O)Nc1cccc(-c2nc3ccccc3s2)c1C`: the B-score result is “inactive”.
The result for `CCOC(=O)c1ccc(NC(=O)c2cccnc2)cc1` reads “inactive”; that for `CC(C)c1nc(SCC(=O)Nc2cccc(C(=O)O)c2)c2c3c(sc2n1)CCCC3`, 5.64 (active).
As for `Cc1ccc(C)c2c1cc(C)c1nnc(SCC(=O)Nc3cccc(C(=O)O)c3)n12`, the entry is “inactive”.
As for `Oc1c(Cl)cc(Cl)cc1/C=N/c1ncn[nH]1`, the entry is “inactive”.
In the case of `CCCCOC(=O)CNc1nnc(SCC(=O)OCC)[nH]c1=O`, the B-score is 26.4 (active).
With `CS(=O)(=O)c1ccc(C(=O)OCC(=O)NNC(=O)COc2ccc(Cl)cc2)cc1`, the B-score result was “inactive”.
Consider `Oc1ccc(Br)cc1C=Nc1ccc2[nH]ncc2c1`, for which the B-score result was “inactive”.
As for `CNc1nc(Nc2ccc(C)c(Cl)c2)nc(N)c1[N+](=O)[O-]`, the figure is 12.7 (active).
